Source: PubChem
IMPase Li inh – membrane-permeable IMPase blocker, potentiated with lithium; CHO-M1 cells, IP1 TR-FRET (IP-One), carbachol + lithium; Potency, µM (top dose mostly 59.4 µM), usual class: inhibitors; 210,000 tested, 0.35% active; AID 1457;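 further: IP1 builds up when IMPase is blocked and the TR-FRET signal falls; nearly all actives have a fitted effect of over 50% in size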
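CHO cells stably expressing M1 receptor (2000/well, cultured 16–30 h) treated 30 min at 37C with compound plus low lithium. Cytosolic IP1 by TR-FRET (665/620 ratio and 620 channel) after 10 min lysis; AC50 by Hill fit.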
Tb PFK inh – inhibitors of T. brucei phosphofructokinase; 330,000 tested, 0.17% active; T. brucei PFK, ADP-Glo luminescence; Potency, µM (titrated, usually from 57.5 µM), actives largely listed as inhibitors; AID 485367; O15648; further: nearly all actives have a fitted effect of over 60% in size
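Luminescent ADP detection (ADP-Glo, two-step: ATP depletion then ADP-to-ATP conversion for luciferase) reported PFK activity after 45 min room-temperature reaction of 1.25 nM enzyme with 0.5 mM F6P and 0.1 mM ATP at pH 8.0.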
NPSR antagonist – blocks cAMP signaling of the human neuropeptide S receptor. 220,000 tested, 1% active. CHO-NPSR cells, cAMP TR-FRET, antagonist mode. Q6W5P4. Potency, µM (top dose mostly 38.3 µM), most hits filed as inhibitors; further: nearly all actives have a fitted effect of over 50% in size
Target sequence (Q6W5P4 whole entry, looked up): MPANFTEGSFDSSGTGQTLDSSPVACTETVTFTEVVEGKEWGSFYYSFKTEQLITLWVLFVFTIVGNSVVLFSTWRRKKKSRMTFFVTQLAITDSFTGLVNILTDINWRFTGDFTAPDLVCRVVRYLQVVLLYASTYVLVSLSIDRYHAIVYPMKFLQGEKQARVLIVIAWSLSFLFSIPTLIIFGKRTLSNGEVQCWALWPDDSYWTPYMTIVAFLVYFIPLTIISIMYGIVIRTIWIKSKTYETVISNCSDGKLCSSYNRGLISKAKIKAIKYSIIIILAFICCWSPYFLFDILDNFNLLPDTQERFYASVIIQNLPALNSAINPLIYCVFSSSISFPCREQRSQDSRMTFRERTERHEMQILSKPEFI
MBNL1 CUG block – blocks human MBNL1 binding to CUG repeat RNA. Q9NR56. 280,000 tested, 0.036% active. TR-FRET MBNL1-His/biotin-(CUG)12 binding, 665/545 ratio. Potency, µM (top dose mostly 57.5 µM), most hits filed as inhibitors; active means well fitted inhibition curve with a large enough effect in the signal ratio, with a control signal flat, not every such curve was filed as active; inconclusive means small, poorly fitted or top-dose-only effect, or effect the other way, or a change in a side signal; inactive means no such curve, though single readings can be large or run the other way; the % refers to the signal ratio
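TR-FRET readout: Ex 340 nm, 665/545 nm emission ratio, normalized to buffer-only (basal) and MBNL1-(CUG)12 controls. Complex of MBNL1-His with Biotin-(CUG)12, compounds 92 nM–58 uM, incubated 60 min at room temperature.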
GoLoco inh red – blocks human Gai1 binding to RGS12 GoLoco peptide, red readout | Potency, µM (series often up to 61.6 µM), most hits filed as inhibitors | 230,000 tested, 0.44% active | Gai1:RGS12 GoLoco peptide FP, rhodamine, 10 min | P63096; active means well fitted inhibition curve with a large enough effect, not every such curve was filed as active; inactive means no such curve, though single readings can be large or run the other way; further: nearly all actives have a fitted effect of over 30% in size
Numbers stand for hits; [ ] = remark or other dose. This excerpt belongs to a sample that is enriched for hits. Unless noted, the call rests on the fitted dose curve; in most records, active means well fitted curve in the direction sought with a large enough effect; inconclusive means small, poorly fitted or top-dose-only effect, or another doubt; inactive means no such curve, though single readings can be large; an effect the other way counts as inactive or inconclusive.

Screening Cn1c(=O)c(NC2CCCCC2)c2c3c(cccc31)C(=O)c1ccccc1-2 returned IMPase Li inh inactive, Tb PFK inh inactive, NPSR antagonist inconclusive, MBNL1 CUG block inactive and GoLoco inh red 0.79µM.
For CCN(CC)CCOc1ccc(/C(=C(/Cl)c2ccccc2)c2ccccc2)cc1 the results were IMPase Li inh inactive, Tb PFK inh inactive, NPSR antagonist 10µM, MBNL1 CUG block inactive and GoLoco inh red inactive.
Screening COc1ccc2c(C)cc(SCC(=O)NC3CCCCC3)nc2c1 returned Tb PFK inh inactive.
`Cc1cc(C)cc(NC(=O)C(=O)NCCCN2CCCC2=O)c1` gave Tb PFK inh inactive.
Screening COC(=O)c1ccc2c(c1)C(C)(C)C(/C=C/c1ccc(O)cc1)=[N+]2C returned IMPase Li inh inactive, Tb PFK inh inactive, NPSR antagonist inconclusive, MBNL1 CUG block inactive and GoLoco inh red inactive.
Screening CCc1ccc(S(=O)(=O)/N=C2\C=CC(=O)c3ccccc32)cc1 returned IMPase Li inh inactive, Tb PFK inh inactive, NPSR antagonist inactive, MBNL1 CUG block inactive and GoLoco inh red inactive.
`CCc1cccc(C)c1NC(=O)CSc1nc2ccc(N3C(=O)c4ccccc4C3=O)cc2s1` gave IMPase Li inh 16µM, Tb PFK inh inactive, NPSR antagonist inactive, MBNL1 CUG block inactive and GoLoco inh red inactive.
`COc1ccc(OCC(=O)Nc2cccc(-c3nc4ccccc4o3)c2)cc1` gave IMPase Li inh inactive, Tb PFK inh inactive, NPSR antagonist inactive, MBNL1 CUG block inactive and GoLoco inh red inactive.
For Cc1ccc(-c2nc(=S)c3c(n2Cc2ccco2)CCCC3)cc1 the results were IMPase Li inh inconclusive, Tb PFK inh inactive, NPSR antagonist inactive, MBNL1 CUG block inactive and GoLoco inh red inactive.
O=[N+]([O-])c1ccc(-c2nc(C(Cl)Cl)c3ccccc3n2)cc1 was read as Tb PFK inh inactive, NPSR antagonist 2µM, MBNL1 CUG block inactive and GoLoco inh red inactive.
`Cc1ccc(-n2c(C)nc3oc4ccccc4c(=O)c3c2=O)cc1` gave IMPase Li inh 6.3µM, Tb PFK inh inactive, NPSR antagonist inactive, MBNL1 CUG block inactive and GoLoco inh red inactive.
For COc1ccc(S(=O)(=O)NCC2CCCN(Cc3ccc(O)cc3)C2)cc1 (stereo not drawn) the results were Tb PFK inh inactive and MBNL1 CUG block inactive.
For Cc1cc(OCC(C)C)ccc1/C(O)=C1/C(=O)C(=O)N(Cc2cccnc2)C1c1ccncc1 (stereo not drawn) the results were IMPase Li inh 4.5µM, Tb PFK inh inactive, NPSR antagonist inconclusive, MBNL1 CUG block inactive and GoLoco inh red inactive.
Screening CCN1C(=O)N(c2cccc3ccccc23)C(C)=CC1(C)C returned IMPase Li inh inactive, Tb PFK inh inactive, NPSR antagonist inactive, MBNL1 CUG block inactive and GoLoco inh red inactive.
Screening CC(C)(C)OC(=O)N[C@@H](Cc1ccccc1)c1nnc(S(=O)(=O)Cc2cccc(F)c2)o1 returned IMPase Li inh inactive, Tb PFK inh inactive, NPSR antagonist inconclusive, MBNL1 CUG block inactive and GoLoco inh red inactive.
CCCC1OC23CCCCC2C(C#N)(C(=N)O3)C1(C#N)C#N (stereo not drawn) was read as IMPase Li inh inactive, Tb PFK inh inactive, NPSR antagonist inactive, MBNL1 CUG block inactive and GoLoco inh red 28µM.
`Cc1ccc(-c2cn3cccnc3n2)cc1` gave IMPase Li inh 10µM, Tb PFK inh inactive, NPSR antagonist inactive, MBNL1 CUG block inconclusive and GoLoco inh red inactive.
`COc1cccc2c(=O)n(CC(=O)Nc3cccc(F)c3)ccc12` gave IMPase Li inh 14µM, Tb PFK inh inactive, NPSR antagonist inactive, MBNL1 CUG block inactive and GoLoco inh red inactive.
Cn1cc(S(=O)(=O)N2CCCC2)cc1C(=O)NCc1ccc(Cl)cc1 was read as Tb PFK inh inactive and MBNL1 CUG block inactive.
`OC1(c2cccc(C(F)(F)F)c2)CCN(c2ncnc3c2[nH]c2ccc(F)cc23)CC1` gave IMPase Li inh inactive, NPSR antagonist 13µM, MBNL1 CUG block inactive and GoLoco inh red inactive.
